BAZ2B inh = inhibitors of human BAZ2B bromodomain. Q9UIF8. AlphaScreen BAZ2B-H3K14Ac peptide displacement. Potency, µM (series often up to 114 µM), for inactives: at the top dose activity change, negative = inhibition, actives largely listed as inhibitors. hit rate 4.4% among 360,000. AID 504333; also: % is scaled to controls: 0 for no effect and ±100 for the full control effect; nearly all actives have a fitted effect of over 60% in size
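Compounds, titrated to a top concentration of 110 uM, were incubated 30 min at room temperature with preformed BAZ2B/acetyl-K14 H3 peptide complex (50 nM each). Proximity signal was measured by AlphaScreen after 20 min with beads.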
HP1b chromo inh = inhibitors of HP1-beta chromodomain binding to methylated histone tails | AlphaScreen HP1-beta / biotin-H3K9me3 peptide binding | AID 540317 | hit rate 0.56% among 390,000 | Potency, µM (titrated, usually from 114 µM), without a hit: top-dose activity change, negative = inhibition, actives largely listed as inhibitors | P83916; also: nearly all actives have a fitted effect of over 70% in size
Target sequence (P83916 whole entry, looked up): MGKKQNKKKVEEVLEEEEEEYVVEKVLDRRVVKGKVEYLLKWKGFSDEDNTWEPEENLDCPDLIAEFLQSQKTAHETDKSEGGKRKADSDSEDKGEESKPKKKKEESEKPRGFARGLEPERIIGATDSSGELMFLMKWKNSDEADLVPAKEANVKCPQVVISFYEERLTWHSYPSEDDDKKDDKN
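HP1-beta protein (50 nM final) preincubated 30 min at room temperature with biotinylated H3(1-18)K9me3 peptide (50 nM) in PBS pH 7.4, 0.01% Tween-20, then compound added for 30 min. AlphaScreen streptavidin donor/nickel chelate acceptor beads (10 ug/mL final), 30 min dark, luminescence read.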
Sfp PPTase inh = Sfp phosphopantetheinyl transferase inhibition; Q9F4F7; Biochemical Sfp PPTase activity, qHTS; Potency, µM, inactives show largest response in the series, negative = inhibition, actives largely listed as inhibitors; hit rate 3.5% among 310,000; AID 1490;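 also: the enzyme is Sfp with the accession as filed and its product quenches rhodamine fluorescence; 0% = enzyme reaction without inhibitor and -100% = no enzyme wells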
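Buffer: 50 mM Hepes-Na pH 7.6, 10 mM MgCl2, 0.01% Nonidet P-40, 0.01% BSA. Enzyme 15 nM, pre-exposed to compound 15 min; substrates then added and fluorescence change tracked over 30 min.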
G9a block = inhibitors of human histone lysine methyltransferase G9a | hit rate 8.8% among 350,000 | Potency, µM (doses to about 102 µM), for inactives: at the top dose activity, negative = inhibition, hits mostly inhibitors | G9a H3K9 monomethylation, AlphaScreen, 2 h | Q96KQ7; also: % is scaled to controls: 0 for no effect and ±100 for the full control effect; nearly all actives have a fitted effect of over 75% in size
Target sequence (Q96KQ7 913-1193 limits assumed): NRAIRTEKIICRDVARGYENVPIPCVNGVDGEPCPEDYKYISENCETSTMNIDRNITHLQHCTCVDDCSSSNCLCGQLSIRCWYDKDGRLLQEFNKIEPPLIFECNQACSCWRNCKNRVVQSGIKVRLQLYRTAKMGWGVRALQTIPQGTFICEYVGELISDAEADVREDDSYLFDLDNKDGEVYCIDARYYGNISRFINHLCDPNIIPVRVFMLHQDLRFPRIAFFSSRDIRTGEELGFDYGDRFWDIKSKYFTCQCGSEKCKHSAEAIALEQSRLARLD
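Methyltransferase reactions run at room temperature for 2 h (20 nM enzyme, 500 nM biotin-H3K9 peptide, 20 uM SAM) after a 15 min compound preincubation; product detected by AlphaScreen beads and anti-H3K9me1 antibody.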
PLK1 PBD block = PLK1 (human) polo-box domain binding inhibition. hit rate 2.8% among 360,000. Plk1 PBD binding of FITC phosphopeptide, fluorescence polarization. Potency, µM, inactives show max response, negative = inhibition, actives largely listed as inhibitors. P53350. AID 720504; also: series mostly up to about 57 µM; % is scaled to controls: 0 for no effect and ±100 for the full control effect; nearly all actives have a fitted effect of over 65% in size
JMJD2A Tudor = blocks the human JMJD2A Tudor domain; AID 504339; AlphaScreen JMJD2A-Tudor / H3K4me3 peptide binding; hit rate 4.4% among 390,000; O75164; Potency, µM (highest dose often 114 µM), without a hit: top-dose activity change, negative = inhibition, usual class: inhibitors; also: % is scaled to controls: 0 for no effect and ±100 for the full control effect; nearly all actives have a fitted effect of over 50% in size
An asterisk follows results filed as active; ? = inconclusive; nt = no result shown; [ ] = remark or other dose. A selection: hits, their analogues and other compounds. The true share with any hit is near 12%. Calls follow the shape of the dose curve; as a rule, active = well fitted curve in the direction sought with a large enough effect; inconclusive = small, poorly fitted or top-dose-only effect, or another doubt; inactive = no such curve, though single readings can be large; an effect the other way counts as inactive or inconclusive. Potency is read from the fitted curve at half-maximal effect.

SMILES	BAZ2B inh	HP1b chromo inh	Sfp PPTase inh	G9a block	PLK1 PBD block	JMJD2A Tudor
COc1cc(OC)c(OC)cc1CN1CCCC(C(=O)c2sccc2C)C1 (stereo not given)	-25.4%	0.9%	-5.5%	nt	-5.5%	-30.7%
O=C(c1cc(COc2c(F)cccc2F)on1)N1CCN(C2CCCCC2)CC1	-18.2%	0.0%	2.3%	3.2%	23.8µM*	-28.8%
CCC(=O)NC(c1ccccc1OC)c1ccc2cccnc2c1O (stereo not given)	25.1µM*	18.6%	19.3%	0.2%[59 µM]	-8.0%	56.2µM*
Cc1cc2nnc(SC(C)C#N)n2c2ccccc12 (stereo not given)	6.4%	2.6%	-4.9%	3.16µM*	21.2µM*	10µM*
CC(=O)OCc1nc2ccccc2s1	4.4%	8.7%	25.9%	72.9%[59 µM]	-4.8%	1.4%
C=CCNc1nc(-c2cccs2)c(CC(=O)O)s1	?	-8.1%	-8.1%	-4.5%[12.7 µM]	?	4.2%
CC(C)(C)c1ccc(C(=O)Nc2nc3nc(-c4ccccc4)cc(=O)n3[nH]2)cc1	3.7%	61.3%	nt	25.0%[59 µM]	nt	-4.7%
COc1cccc(NC(=O)c2oc3ccccc3c2NC(=O)C23CC4CC(CC(C4)C2)C3)c1	?	17.7%	nt	-26.1%[59 µM]	nt	-20.2%
O=C(O)CN1C(=O)/C(=C\c2ccc(OC(=O)c3ccco3)cc2)SC1=S	-22.3%	-30.7%	44.7µM*	8.91µM*	6.1%	?
c1ccc(Cn2c(SCc3nc4ccccc4s3)nnc2-c2ccco2)cc1	?	?	20µM*	7.08µM*	21.2µM*	31.6µM*
CCN(CC)C(=O)Cn1c(SCC(=O)Nc2ccc(F)cc2)nc2ccccc21	-7.6%	14.9%	nt	2.4%[59 µM]	nt	-9.9%
CCN(CC(=O)Nc1ccc(Cl)c(S(=O)(=O)N(C)C)c1)CC(=O)NC(C)C	-8.9%	14.7%	9.5%	-23.2%	-2.8%	2.1%
Cc1ccc(C)c(N=Cc2ccc(-c3ccc([N+](=O)[O-])cc3)o2)c1	?	?	18.8%	35.5µM*	-6.3%	56.2µM*
NC(=S)Nc1cccc2[nH]ccc12	-20.6%	28.5%	0.1%	-30.1%	1.5%	-4.1%
COc1ccc(CN(C)CC(=O)Nc2ccccc2C(F)(F)F)cc1	8.5%	105.8%	6.4%	60.1%	-1.1%	29.6%
Cc1cccc(N=C2NC(=O)/C(=C/c3cccn3C)S2)c1	39.8µM*	1.8%	-14.1%	nt	-19.6%	?
COc1ccccc1N1CCN(C(=O)CN2C(=O)COc3ccc(S(=O)(=O)N4CCOCC4)cc32)CC1	-6.1%	26.3%	nt	-30.7%[59 µM]	nt	-10.6%
COc1ccccc1N1CCN(C2CCCCC2NS(=O)(=O)c2ccc(Cl)cc2)CC1 (stereo not given)	?	4.6%	-4.7%	-8.1%	?	?
CN1C(=O)c2ccc(NC(=O)c3c(C(=O)O)cccc3[N+](=O)[O-])cc2C1=O	2.0%	16.4%	-8.4%	39.8µM*	-14.3%	-8.0%
Cc1c(NC(=O)c2csc3c2CCCC3)c(=O)n(-c2ccccc2)n1C	-0.8%	-4.2%	15.9%	-12.7%[59 µM]	-2.6%	-9.0%
COc1ccc(N(C)C(=O)c2cc(S(=O)(=O)N3CCc4ccccc43)cn2C)c(OC)c1	?	15.5%	nt	-25.4%[59 µM]	nt	-32.2%
O=C1/C(=C\c2cc(Cl)c(O)c(Cl)c2)SC(=S)N1Cc1ccccc1	50.1µM*	?	?	14.1µM*	-1.2%	50.1µM*
CC(C)(C)c1cc(=O)n(-c2ccccc2)[nH]1	?	24.2%	?	44.7µM*	-8.4%	-11.1%
O=C(Nc1ccccc1N1CCCC1)c1ccco1	-26.9%	7.2%	4.6%	50.1µM*	-13.6%	-35.9%
Cc1ccc2c(Cl)cc(Cl)c(OCC(=O)Nc3cc(S(=O)(=O)N(C)C)ccc3C)c2n1	2.4%	52.2%	?	70.8µM*	2.3%	-22.4%
SMILES	BAZ2B inh	HP1b chromo inh	Sfp PPTase inh	G9a block	PLK1 PBD block	JMJD2A Tudor
c1ccc(Cn2nnc3ccccc32)cc1	4.7%	34.4%	22.5%	13.1%	-2.9%	2.8%
Fc1ccc(-c2nnc3sc(C4COc5ccccc5O4)nn23)cc1 (stereo not given)	-4.9%	6.1%	-8.2%	-38.4%	-7.6%	-15.3%
CC(=C\C(=O)O)/C(=C/c1ccc(C)o1)C(=O)O	?	-34.0%	4.47µM*	31.6µM*	-28.1%	?
COCCSc1nnc(NC(=O)COC)s1	-7.0%	24.8%	2.7%	-47.8%[2.33 µM]	-9.9%	-10.4%
O=C(COC(=O)Cc1ccccc1F)Nc1ccc(Cl)cn1	11.5%	-11.2%	6.4%	-30.1%	16.8µM*	20µM*
CCn1c(C)[n+](CCOC(C)=O)c2cc(Cl)c(Cl)cc21	?	10.5%	-21.4%	nt	-0.6%	-8.4%
Cc1ccc(SCC(=O)N(C)CC(=O)Nc2cccc(F)c2)c(C)c1	6.9%	23.7%	nt	-4.9%	?	-4.1%
Cc1ccc(NCc2ccc(O)c3ncccc23)cc1C	13.0%	11.4%	7.6%	18.3%	3.36µM*	?
O=C(CSc1ncccn1)NCC1CCCO1 (stereo not given)	nt	53.7%	nt	nt	-8.3%	0.7%
O=C(CSc1nncc(=O)[nH]1)Nc1cccc([N+](=O)[O-])c1	-20.5%	51.2%	-5.1%	-13.3%	21.2µM*	-13.1%
CCN(CC)CCn1c(NCc2nc3ccccc3n2Cc2ccccc2)nc2ccccc21	?	6.1%	2.1%	?	2.5%	?
COc1cc(CN2CCNC(=O)C2CC(=O)N(C)Cc2cccnc2)cc(OC)c1 (stereo not given)	-8.1%	21.6%	15.3%	-8.8%[12.7 µM]	15µM*	?
[O-]/C(=C(\C(=S)NCCN1CCOCC1)[n+]1ccccc1)c1ccc(Cl)s1	?	-4.5%	2.5%	25.1µM*	-14.2%	-31.0%
N#Cc1nc(-c2ccco2)oc1N1CCOCC1	4.3%	32.5%	14.0%	9.5%[59 µM]	-1.7%	-3.8%
CSCCC(NC(=O)c1cc([N+](=O)[O-])ccc1Cl)C(=O)O (stereo not given)	12.9%	47.3%	-2.8%	79.4µM*	-6.5%	-7.8%[57.1 µM]
Cc1ccc2[nH]c3c(c2c1)CN(C(=O)CN1CC(C)OC(C)C1)CC3 (stereo not given)	-1.8%	31.4%	-16.6%	?	-25.6%	-20.5%[11.4 µM]
O=c1ccc(=O)n(-c2ccccc2)[nH]1	-1.2%	?	50.1µM*	14.1µM*	-21.5%	79.4µM*

Screening results from PubChem BioAssay.
